Bioassay records from PubChem.
The list is not random: actives were taken first. Their share in the collection is about 5.7%.
Nrf2 inh – blocks Nrf2 signaling; A549 ARE-Fluc reporter, luciferase luminescence, 18-24 h; Potency, µM (titrated, usually from 46 µM), for the others: top-dose activity change, negative = inhibition, most hits filed as inhibitors; hit rate 2.1% among 360,000; AID 504444; further: potency means the concentration at half of the fitted maximal effect; nearly all actives have a fitted effect of over 60% in size
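A549 ARE_Fluc cells, 5000/well, 5% FBS OPTI-MEM; compounds in dose-response, 18-24 h at 37 °C/5% CO2; CellTiter-Fluor viability read (Ex 405/Em 525), then BugLite luciferase luminescence = Nrf2 activity.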
KB-V1 MDR tox – KB-V1 MDR subline cytotoxicity. KB-V1 MDR cells viability, CellTiter-Glo, 72 h. Potency, µM (titrated, usually from 46.1 µM), most hits filed as cytotoxic. hit rate 3.4% among 400,000. AID 1347076; further: potency means the concentration at half of the fitted maximal effect; nearly all actives have a fitted effect of over 60% in size
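Cytotoxicity via CellTiter-Glo luminescence after 72 h compound exposure at 37 degrees C. Cells: drug-selected KB-V1 line, DMEM phenol-red free plus 10% FBS. Compounds tested at multiple concentrations; normalized data fitted to concentration-effect curves.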
A549 viability – A549 cytotoxicity, counter-screen for Nrf2 inhibitors; A549 ARE-Fluc cells, CellTiter-Fluor viability, 18-24 h; Potency, µM (series often up to 46 µM), for the others: at the top dose activity change, negative = cytotoxicity, usual class: inhibitors; hit rate 0.16% among 390,000; further: potency means the concentration at half of the fitted maximal effect
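A549 ARE_Fluc cells in 5% FBS OPTI-MEM were exposed to compounds in concentration-response for 18-24 h at 37 deg C. Viability was read by CellTiter-Fluor fluorescence (Ex 405/Em 525) after 30 min, before the luciferase read.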
Giardia killer – Giardia lamblia killing. AID 540267. hit rate 0.15% among 340,000. Giardia lamblia trophozoite viability. activity change, % at 7.66 µM, hits read low; in the data active means activity change below about -80%; inconclusive means between about -30% and that limit;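 further: parasites exposed to compound for two days anaerobically before the ATP read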
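Luminescent ATP signal served as the viability read-out, measured 15-30 min after adding ATP detection reagent to trophozoites that had been incubated with compounds for 48 hrs at 37 deg C anaerobically at 100 cells/well.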
KB-3-1 tox – kills parental KB-3-1 adenocarcinoma cells | KB-3-1 viability, CellTiter-Glo ATP luminescence, 72 h | Potency, µM (series often up to 46.1 µM), actives largely listed as cytotoxic | hit rate 1.4% among 400,000; further: potency means the concentration at half of the fitted maximal effect; nearly all actives have a fitted effect of over 60% in size
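Luminescent ATP read-out (CellTiter-Glo) measures survival of drug-naive KB-3-1 cells after 72 h compound exposure at 37 °C. Titration series was screened from lowest to highest concentration, with DMSO vehicle plates as background controls.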
PI4K2A block – blocks human PI4K2A kinase activity | purified PI4K2A, ADP-Glo luminescence, 1 h; hits give low values | activity change, negative = inhibition, % at 76.9 µM | hit rate 0.13% among 420,000 | AID 1346378; in the data active means activity change below about -50%; inconclusive means mostly about -30% to -49%;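 further: -100% = wells without enzyme as full effect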
Target sequence (Q9BTU6 whole entry, looked up): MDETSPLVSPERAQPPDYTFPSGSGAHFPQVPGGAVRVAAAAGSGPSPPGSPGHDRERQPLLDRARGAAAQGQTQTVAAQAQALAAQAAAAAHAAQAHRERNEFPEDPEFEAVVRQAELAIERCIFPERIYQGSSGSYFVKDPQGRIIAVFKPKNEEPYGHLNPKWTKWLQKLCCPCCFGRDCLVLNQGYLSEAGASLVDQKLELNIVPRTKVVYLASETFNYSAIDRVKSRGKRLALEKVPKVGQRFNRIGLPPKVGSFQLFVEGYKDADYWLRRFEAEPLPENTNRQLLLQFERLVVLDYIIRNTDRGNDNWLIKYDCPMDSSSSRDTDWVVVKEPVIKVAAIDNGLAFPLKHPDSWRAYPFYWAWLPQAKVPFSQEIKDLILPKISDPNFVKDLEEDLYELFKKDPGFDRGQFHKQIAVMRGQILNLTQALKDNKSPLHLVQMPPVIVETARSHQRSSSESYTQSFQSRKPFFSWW
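In this quantitative HTS, ADP production by PI4K2A was quantified luminescently after 1 h at ambient temperature; 100 microM adenosine served as plate-quality control.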
An asterisk follows results filed as active; i = inactive; ? = inconclusive; / = no result shown; [ ] = another dose, or the depositor's remark. Unless noted, the call rests on the fitted dose curve; in most records, active means well fitted curve in the direction sought with a large enough effect; inconclusive means small, poorly fitted or top-dose-only effect, or another doubt; inactive means no such curve, though single readings can be large; an effect the other way counts as inactive or inconclusive. Unless noted, on the % scale 0 is the no-effect control and ±100 the full control effect.

SMILES	Nrf2 inh	KB-V1 MDR tox	A549 viability	Giardia killer	KB-3-1 tox	PI4K2A block
Cc1cnc2c3c(cc(Cl)c2c1)-c1ccccc1S(=O)(=O)N3	6.51µM*	/	16.4µM*	-0.8	/	/
CCC(=O)N(CC)C1=C(O)c2ccccc2C(=O)C1=O	-10.9%	i	-2.4%	5.8	i	-8.9
O=[N+]([O-])c1ccccc1OCCCn1cnc2ccccc21	?	7.31µM*	-1.2%	-10.2	i	-2.3
Cc1c(C(=O)NCc2cccc(C(F)(F)F)c2)sc(=O)n1Cc1cccc(F)c1	/	14.6µM*	/	/	?	7.2
Cc1noc(C)c1CSc1nc2[nH]ncc2c(=O)n1-c1ccccc1	-22.2%	?	?	3.4	?	0.7
O=c1ccc(-c2ccccc2)nn1Cc1ccccc1	-12.2%	i	-3.2%	1.4	i	-1.9
Oc1ccccc1Nc1nc(NCC2CCCO2)c2ccccc2n1 (centres undefined)	5.1%	16.4µM*	2.3%	4.2	?	5.1
COc1ccccc1-c1cc(C(=O)NCc2ccc(F)cc2)no1	-21.7%	16.4µM*	-6.5%	7.9	i	-9.3
COc1cc(C(=O)OCCc2cc3ccccc3c(=O)o2)cc(OC)c1OC	?	?	-15.4%	-1.9	4.61µM*	-1.6
COc1ccc(/C=N/NC(=O)c2[nH]c3ccc(Br)cc3c2-c2ccccc2)cc1	?	1.03µM*	-20.2%	-22.2	0.82µM*	0.8
COc1ccc(C2c3c(nc(Cc4ccccc4)[nH]c3=O)Oc3ccc4ccccc4c32)cc1OC (centres undefined)	?	/	-5.8%	/	/	/
CC1=NN(c2ccccc2)C(=O)/C1=C/C=C/C=C/N(C)C	?	i	10.3µM*	-15.5	?	?
O=C(CNC(=O)c1ccc(C(F)(F)F)cc1)OC(C(=O)Nc1cc(C(F)(F)F)ccc1Cl)c1ccccc1 (centres undefined)	12.9%	/	14.0%	/	/	/
O=C(CSc1nc2nc(-c3cccs3)cc(C(F)(F)F)c2c(=O)[nH]1)Nc1c(F)c(F)c(F)c(F)c1F	?	i	-13.3%	-5.8	?	1.2
Cc1ccc(-n2c(N)c(C(=O)Nc3c(C)n(C)n(-c4ccccc4)c3=O)c3nc4ccccc4nc32)cc1	?	23.1µM*	?	2.8	?	-10.8
CC(=O)Nc1cccc(-c2nc3ccccc3s2)c1	?	i	1.2%	-1.8	i	-1.8
O=C(Nc1ccccc1F)C(Cc1ccccc1)N1Cc2ccccc2C1=O (centres undefined)	27.0%	/	15.6%	/	/	-1.9
COc1ccc(NC(=O)CN(C)CC(=O)NC(=O)NC2CCCCC2)cc1	-2.7%	i	-2.2%	-2.5	i	3.6
COc1ccc(/C=C/C(=O)c2ccc3c4c(cccc24)CC3)cc1OC	18.4µM*	16.4µM*	-2.5%	-4.2	?	2.0
Cc1cc(C)cc(N(C)S(=O)(=O)c2nnc(NC(=O)COc3ccc(Cl)cc3)s2)c1	?	/	-18.6%	/	/	1.8
CCOc1cc(CNc2ccc3c(c2)OCCO3)cc(Br)c1OC	25.4%	2.06µM*	?	1.6	1.64µM*	0.8
O=C(Nc1ccc(Cl)cc1)N1CCC(c2nc(-c3cccs3)no2)CC1	?	i	?	-4.6	i	2.1
COc1ccccc1-n1cnc2c(c1=O)c1nc3ccccc3nc1n2-c1ccc(C)c(C)c1	5.8µM*	i	?	6.1	i	-1.1
CCOC(=O)N1CCN(C/C(C)=C/c2ccccc2)CC1	/	14.6µM*	15.4%	9.1	i	12.7
COc1ccccc1N1CCN(C(=O)c2cc(-c3ccc(C)c(F)c3)on2)CC1	-3.2%	/	-2.0%	/	/	1.8
SMILES	Nrf2 inh	KB-V1 MDR tox	A549 viability	Giardia killer	KB-3-1 tox	PI4K2A block
CCOC(=O)c1cc(C#N)c(N2CCN(C(=O)c3cccc(C(F)(F)F)c3)CC2)nc1C(F)(F)F	?	?	-26.1%	-3.9	?	1.3
Cc1cc(/C=C2\SC(=Nc3ccccc3)NC2=O)c(C)n1-c1ccc(S(N)(=O)=O)cc1	/	?	8.2µM*	1.0	4.11µM*	-4.9
COc1ccc(/C=C/S(=O)(=O)NCc2ccc(F)cc2)c(CNC(=O)OC(C)(C)C)c1	/	/	/	/	/	-3.5
Cc1c(Cl)cccc1Nc1nc(N)nc(CSc2ncccn2)n1	5.4%	18.4µM*	-0.5%	1.1	i	0.3
CCOC(=O)N1CCN(C(=O)C[C@H]2C(=O)N(CCCOC)C3=CCCC[C@@]32C(=O)OCC)CC1	/	/	/	/	/	-2.9
CCOc1ccc(C(=O)Nc2cc(-c3nc4ccccc4s3)ccc2OC)cc1	17.2%	7.31µM*	1.4%	/	?	4.5
Cc1ccsc1/C=N/NC(=O)c1cc(-c2ccncc2)nc2ccccc12	29.7%	?	-10.3%	-2.8	1.16µM*	-4.9
COc1ccc(CN2CC[C@H]3C=CC[C@@H](C(=O)Nc4nccs4)[C@H]3C2=O)cc1OC	/	i	/	/	i	/
Cc1ccc(S(=O)(=O)N2CCOCC2)cc1C(=O)O	/	i	8.9%	9.8	i	4.3
Cc1ccc(-c2c(C(=O)NC3CCCC3)oc(=O)c3ccccc23)cc1	/	/	/	/	/	-0.7
CN=c1scc(-c2ccc(F)cc2)n1/N=C/c1ccc(O)c(O)c1	20.6µM*	i	-16.2%	?	?	-15.3
COc1cc(OC)c(C2=NOC(C(=O)NCc3cccs3)C2)cc1Cl (centres undefined)	7.7%	7.31µM*	-20.7%	-14.7	i	2.5
CC(C)(C)OC(=O)NCCCC[C@H](NC(=O)c1[nH]cnc1C(=O)N[C@@H](Cc1ccccc1)C(=O)OC(C)(C)C)C(=O)OC(C)(C)C	?	i	-17.2%	?	?	-0.4
CCCCCn1c(=O)[nH]c2cc(C(=O)NC3CCN(Cc4ccccc4)CC3)ccc2c1=O	-13.4%	i	1.1%	5.8	i	3.3
Cc1nc(N)ncc1-c1ccc2c(c1)OCO2	?	11.6µM*	-8.5%	-9.5	?	-0.9
Cc1ccc(C)c(S(=O)(=O)c2nnn3c2nc(Nc2ccc(F)c(Cl)c2)c2sccc23)c1	?	?	?	/	?	1.0
O=[N+]([O-])c1ccc(S(=O)(=O)c2ccccc2)nc1	?	i	-20.3%	-6.8	i	6.5
COc1ccc2c(c1)CN1CN(CC(C)C)S(=O)(=O)CC21 (centres undefined)	/	/	/	/	/	-0.3
COc1ccc(C(C)=O)cc1CSc1nnc(Nc2ccccc2)s1	23.1µM*	8.2µM*	-24.3%	2.8	?	-1.3
CC(OC(=O)c1cc2sccc2n1C)C(=O)NCC1CCCO1 (centres undefined)	?	i	1.1%[1.84 µM]	9.3	i	-2.6
Cc1ccc2nc(-c3ccc(N=Nc4cc(S(=O)(=O)O)c5ccccc5c4O)cc3)sc2c1S(=O)(=O)O	11.9%	i	13µM*	-3.2	i	/
COc1ccc(-c2noc(CSc3nnc(-c4ccncc4)n3-c3ccccc3)n2)cc1	?	i	-26.3%	/	i	1.1
